This is an account of results in PubChem BioAssay (NCI).

Several values for one entry are separate records, joined by “and”; a condition that tells them apart may be missing. Equal values may be shown once. Compounds without any hit were thinned out: in the full panel of roughly 83,000, 20% have a hit.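 Method: cells in 96-well plates; compound added at one concentration; 48 h incubation; percent growth measured; values under 10 scored active.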 A number with no mark means an inactive call. Activity calls are given as the source filed them.

The test system of this test is MDA-MB-468 breast. The test can be described thus: NCI-60 one-dose screen, 48 h (100 = growth as untreated, 0 = no growth, -100 = all killed). Particulars: 10 µM unless noted.
In the case of `C/C=C/C1OC23CCCCC2C(C#N)(C(=N)O3)C1(C#N)C#N` (stereo not given), the growth was 77.7%.

For `CCNCCCn1c2c(c3ccc(Cl)cc3c1=O)C(=O)c1cc(OC)cnc1-2`, the growth is 5.92% (active).

As to `CC(=O)Nc1cccc(Cl)c1C`, the growth was 103%. Under `COc1ccc(-c2ccc(-c3ccc(C(=N)N)s3)s2)cc1` stands -75.9% (active); under `O=C(CN1CCCCCC1)Nc1nc2ccc(NCc3ccc(Cl)cc3)cc2s1`, 85.2%; under `O=C1/C(=C/c2ccccc2F)CN(C(=O)C(Cl)Cl)C/C1=C\c1ccccc1F`, -32.4% (active). For the compound `COc1cc(/C=C2\CCCC3=C2NC(C)=NC3c2cc(OC)c(OC)c(OC)c2)cc(OC)c1OC` (stereo not given), the growth is -4.61% (active). Under `O=S(=O)(CCN1CCOCC1)Nc1cc(-c2ccc3ncnc(Nc4ccc(F)c(Cl)c4)c3c2)cnc1Cl` stands -34.4% (active). `NC(=O)c1ccc[n+]([C@@H]2O[C@H](COP(=O)([O-])OP(=O)(O)OC[C@H]3O[C@@H](n4cnc5c(N)ncnc54)[C@H](O)[C@@H]3O)[C@@H](O)[C@H]2O)c1`: the growth was 122%. On to `O=C1/C(=C\c2cccnc2)SC(=S)N1CCc1ccc(O)cc1`, for which the growth is 35.2%. Turning to `O=C1Nc2cc(-c3ccc(O)cc3)ccc2/C1=C/c1ccc[nH]1`, the growth was -29.2% (active). With `C/C(=N\NC(=O)c1ccncc1)c1ccccc1O` the figure was 13.1% and 22.6%. As to `Clc1ccc2c(Nc3ccc4oc(NCCN5CCCC5)nc4c3)ccnc2c1`, the growth is 70.6%. With `COc1cc(CSc2nc3ccc(C)cc3c(=O)n2Cc2ccccc2)cc(OC)c1OC` the figure was -25.1% (active). Under `Nc1c(Br)cc(Br)cc1-c1n[nH]c(=O)[nH]c1=O` stands 104%; under `CCOC(=O)c1ccc2c(c1)nc(-c1ccc(OCc3ccccc3)c(OC)c1)n2-c1cc(C(C)(C)C)[nH]n1`, 77%; under `Cc1[nH]nc2ccc(-c3nc4cnc(N5CCN(C)CC5)cn4c3Nc3ccc(F)cc3Br)cc12`, 56.2%. With `Clc1ccc(Nc2nccc(Nc3ccc4[nH]ncc4c3)n2)cc1`, the growth was 33.6%.

As for `Cc1cc(Cl)ccc1NC(=O)/C(Cl)=C1/Sc2ccccc2NC1=O`, the growth is 95.1%. Under `O=[N+]([O-])c1ccc(N/N=C/c2ccccc2O)nc1` stands 10.3%; under `Cn1ccnc1C(=O)/C=C/c1ccc(C(=O)Nc2ccc(NC(=O)CCNC(=O)c3csc(Br)n3)cc2)cc1`, 48.4%; under `Cc1nc(N)nc(N[C@@H](C)c2nc3cccc(NCc4ccc(C(=O)NO)cc4)c3c(=O)n2-c2ccccc2)n1`, -5.1% (active). With `COC1CC(O)C2=C(CC3C(/C(C)=C\CC=C(C)C)CCC3(C)O2)C1=O` (stereo not given) the figure was 109%; with `CCCOc1cc2ccccc2cc1C(=O)Nc1nc(NC)c2c(ccc3nccc32)[nH]1`, -59.7% (active); with `C=C(C)CCCC(C)CC#N` (stereo not given), 93.3%.

Consider `COc1ccc(/C=C/C(=O)c2cc3c(N)c(C(=O)Nc4ccccc4Cl)sc3nc2C)cc1`, for which the growth was 5.35% (active). With `Cc1cccc(NCS(=O)(=O)O)c1` the figure was 93.7%; with `O=C(CCc1nc(-c2cccc(Cl)c2)no1)Nc1ccccn1`, 83.1%; with `COc1cc(NS(=O)(=O)c2ccc(N)cc2)ncn1`, 105%. In the case of `C[n+]1c(-c2ccccc2)c2cc(N)ccc2c2ccccc21`, the growth is -15.4% (active). For `NC(=O)c1c(NC(=O)c2ccc(F)cc2F)sc2c1CCC(=O)C2`, the growth was 81.7%. Turning to `Cc1nc2cccc(NCc3ccc(C(=O)NO)cc3)c2c(=O)n1-c1ccccc1`, the growth was -15.3% (active). `C#CCOc1ccc2ncnc(Nc3ccc(NC(=O)C=C)cc3)c2c1`: the growth was -22.3% (active).

`Oc1[nH]c2ccc(Cl)cc2c1N=Nc1nc(N=Nc2c(O)[nH]c3ccc(Cl)cc23)nc(N2CCOCC2)n1`: the growth is 23.6%. Consider `O=C(Nc1ccc2ncnc(Nc3ccc(Oc4cccc(F)c4)c(Cl)c3)c2c1)c1ccc(CN2CCOCC2)cc1`, for which the growth was 18.8%. For `C=C(C)[C@@H]1C[C@H](O)Cc2cc(F)ccc2N1`, the growth is 89.3%. With `Nc1cc2c(cc1Cl)C(=O)c1ccccc1C2=O` the figure was 70.2%; with `COc1cc2c(c(OC)c1)C1c3cc(OC)ccc3NC(=O)N1CC2` (stereo not given), 70.1%. Regarding `CC(=O)Oc1ccccc1C(=O)N=C1[Se]CCN1C(=O)c1ccccc1OC(C)=O`, the growth is -25.6% (active).

In the case of `COc1cc(-c2nn(-c3cccc(NC(=O)NCCNC(=O)c4cccc(C(F)(F)F)c4)c3)cc2-c2ccncc2)ccc1Cl`, the growth is 7.11% (active).
